Test [1] in a line: qHTS assay to identify small molecule agonists of the estrogen receptor alpha (ER-alpha) signaling pathway in the presence of an antagonist - cell viability counter screen (AID 1259386).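 Note: cells exposed to compounds for 22 h at 37 °C before the viability read; nearly all actives have a fitted effect of over 30% in size.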 Note: potency is the fitted concentration of half-maximal effect. In short, it runs like this:
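Viability counter screen using VM7Luc4E2 (full-length ER-alpha, four ERE-luciferase). The cells were treated with compounds alongside ICI-182,780 10.0nM for 22hr, and live-cell protease fluorescence was quantified with CellTiter-Fluor.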

For test [2], the target named is Progesterone receptor (Homo sapiens) (UniProt P06401). In words: qHTS assay to identify small molecule antagonists of the progesterone receptor (PR) signaling pathway (AID 1346795; active = well fitted inhibition curve with a large enough effect in the signal ratio in the repeat runs, not every such curve was filed as active; the % refers to the signal ratio; note: potency is the fitted concentration of half-maximal effect). The method in brief:
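After 6 hr plating at 37C in 2% stripped-serum medium, PR-UAS-bla HEK293T cells got compounds, then 1 nM R5020. Sixteen hours later, LiveBLAzer substrate was applied for 2 hr at room temperature and fluorescence was recorded.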

Test [3] is described as follows: qHTS assay to identify small molecule antagonists of the progesterone receptor (PR) signaling pathway - cell viability counter screen (AID 1346798). Note: nearly all actives have a fitted effect of over 50% in size. Note: potency is the fitted concentration of half-maximal effect. In short, it runs like this: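 Viability was determined by ATP-based luminescence (CellTiter-Glo) in PR-UAS-bla HEK293T cells cultured in 2% charcoal-stripped serum and incubated 16 hr with compounds under R5020 stimulation.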

The nature of test [4]: qHTS assay to identify small molecule agonists of the progesterone receptor (PR) signaling pathway - cell viability counter screen (AID 1346799; calls by dose curve; note: nearly all actives have a fitted effect of over 45% in size; note: potency is the fitted concentration of half-maximal effect). In short, it runs like this: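 Viability was scored by ATP luminescence (CellTiter-Glo, 30 min, room temperature) in the same wells used for the reporter readout, after 16 hr compound exposure of PR-UAS-bla HEK293T cells.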
The nature of test [5]: qHTS assay to identify small molecule antagonists of the TGF-beta/Smad signaling pathway - cell viability counter screen (AID 1346824). Note: nearly all actives have a fitted effect of over 50% in size. In short, it runs like this:
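Cytotoxicity counter-screen run in the same wells as the beta-lactamase Smad reporter read: CellTiter-Glo luminescence after 30 min at room temperature. HEK 293T SBE-bla cells had 5 hr compound exposure at 37 C with TGF-beta1 (0.25 ng/mL stock).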

The nature of test [6]: qHTS assay to identify small molecule agonists of the TGF-beta/Smad signaling pathway - cell viability counter screen (AID 1346829). Note: top concentration of the series differs between compounds; nearly all actives have a fitted effect of over 45% in size. The method in brief: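 Here the cytotoxicity of library compounds is measured in SBE-bla HEK 293T cells treated for 5 hr, using CellTiter-Glo added to wells already read for the beta-lactamase reporter.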
Test [7] can be described thus: qHTS assay to identify small molecule agonists of the TGF-beta/Smad signaling pathway (AID 1346859; active = well fitted activation curve with a large enough effect in the signal ratio in the repeat runs, not every such curve was filed as active; the % refers to the signal ratio; note: series mostly up to about 77 µM). In short, it runs like this:
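Dual-wavelength fluorescence (460/530 nm emission) quantified beta-lactamase expression under the Smad binding element in HEK 293T cells following 5 hr compound treatment at 37 C.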

Test [8] concerns the target Thyrotropin-releasing hormone receptor (Homo sapiens) (UniProt P34981). In words: qHTS assay to identify small molecule antagonists of the thyrotropin-releasing hormone receptor (TRHR) signaling pathway (AID 1346877; active = well fitted inhibition curve with a large enough effect in the repeat runs, not every such curve was filed as active; note: series mostly up to about 51 µM). In short, it runs like this:
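Following an 18 h incubation at 37 °C and a 2 h calcium dye load, TRHR-HEK293 cells were exposed to compound (5 min, room temperature) and challenged with TRH, 1 nM final.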

Test [9] shares this target. In words: qHTS assay to identify small molecule agonists of the thyrotropin-releasing hormone receptor (TRHR) signaling pathway (AID 1346891; calls by dose curve; note: potency is the fitted concentration of half-maximal effect;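 for activation: HEK293 cells expressing TRHR with calcium dye readout; series mostly up to about 58 µM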). In short, it runs like this:
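Kinetic fluorescence (3 min, 1 s intervals) reported intracellular calcium after compound transfer onto TRHR-Hek293 cells pre-loaded with dye for 2 h at 37 °C.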

The nature of test [10]: Human pregnane X receptor (PXR) small molecule agonists, qHTS cell viability counter screen (AID 1346977). Note: nearly all actives have a fitted effect of over 50% in size. Note: potency is the fitted concentration of half-maximal effect. The method in brief: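 HepG2 cells stably carrying the PXR-Luc reporter are cultured with 5% charcoal-stripped FBS and treated with compounds for 24hr. CellTiter-Fluor is added at 23hr and fluorescence is read after 1hr.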
Test [11] is described as follows: Caspase-3/7 induction in HepG2 cells by small molecules, qHTS assay (AID 1346978). Note: nearly all actives have a fitted effect of over 15% in size. Note: potency is the fitted concentration of half-maximal effect. The method in brief: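 Caspase-3/7 induction was measured by Caspase-Glo 3/7 luminescence (30 min, room temperature) after a 17 hr compound exposure of wild-type HepG2 cells seeded at 2,000 per well and pre-incubated 5 hr.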
Test [12] is described as follows: Caspase-3/7 induction in CHO-K1 cells by small molecules, qHTS cell viability counter screen (AID 1346979). Note: nearly all actives have a fitted effect of over 35% in size. Note: potency is the fitted concentration of half-maximal effect. The method in brief: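 Seeding: 1,500 CHO-K1 cells/well. Rest: 5hr, 37C. Treatment: compounds in DMSO, 16hr. Read: CellTiter-Fluor, 1hr, fluorescence.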
Test [13] can be described thus: Caspase-3/7 induction in CHO-K1 cells by small molecules, qHTS assay (AID 1346980). Note: nearly all actives have a fitted effect of over 15% in size. In short, it runs like this: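 Luminescent Caspase-Glo 3/7 read (30min, room temperature) quantified apoptosis induction. Cells were wild-type CHO-K1, treated with compound for 17hr at 37 C and 5% CO2.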
The nature of test [14]: Caspase-3/7 induction in HepG2 cells by small molecules, qHTS cell viability counter screen (AID 1346981). Note: nearly all actives have a fitted effect of over 30% in size. Note: potency is the fitted concentration of half-maximal effect. The method in brief: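 Viability determined by CellTiter-Fluor fluorescence in HepG2 wells also used for the luminescent Caspase-Glo 3/7 read. Compounds were present for 16 hr at 37 C, 5% CO2 before reagent addition.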
The target of test [15] is Nuclear receptor subfamily 1 group I member 2 (Homo sapiens) (UniProt O75469). The test is described as follows: Human pregnane X receptor (PXR) small molecule agonists, qHTS assay (AID 1346982). Note: potency is the fitted concentration of half-maximal effect; nearly all actives have a fitted effect of over 35% in size. The method in brief:
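Compound-induced hPXR transactivation of a CYP3A4 luciferase reporter was scored in HepG2 PXR-Luc cells over 24 hr at 37 C, 5% CO2, by luminescence.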

Test [16] deals with Acetylcholinesterase (Homo sapiens) (UniProt P22303). The test is described as follows: Acetylcholinesterase (AChE) small molecule antagonists: colormetric cell-based qHTS assay (AID 1347395; calls by dose curve; note: nearly all actives have a fitted effect of over 30% in size). In short, it runs like this:
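Quantitative HTS in attached SH-SY5Y cells: 30 min compound exposure, then 90 min with acetylthiocholine and DTNB at 37 C; colour from thiocholine reports AChE activity.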

Test [17] concerns the target Progesterone receptor (Homo sapiens) (UniProt P06401). The test is described as follows: qHTS assay to identify small molecule agonists of the progesterone receptor (PR) signaling pathway (AID 1346784; calls by dose curve; note: nearly all actives have a fitted effect of over 30% in size). The method in brief:
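The screen uses PR-UAS-bla HEK 293T cells in charcoal-stripped serum (2%). Compounds are applied for 16 hr at 37C after a 6 hr pre-incubation, and reporter activity is detected with a FRET beta-lactamase substrate after 2 hr at room temperature.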

Each structure is given as a SMILES string. Unmarked numbers belong to inactive results. Results filed as inconclusive are left out. The source made the active and inactive calls. Unless noted, calls come from the whole dose curve; as a rule, active = well fitted curve in the direction sought with a large enough effect in the repeat runs; inconclusive = weak or mixed curves; inactive = no such curve, though single readings can be large; an effect the other way counts as inactive or inconclusive.

Chain of Nuclear receptor subfamily 1 group I member 2 (Homo sapiens) (O75469 whole entry, looked up): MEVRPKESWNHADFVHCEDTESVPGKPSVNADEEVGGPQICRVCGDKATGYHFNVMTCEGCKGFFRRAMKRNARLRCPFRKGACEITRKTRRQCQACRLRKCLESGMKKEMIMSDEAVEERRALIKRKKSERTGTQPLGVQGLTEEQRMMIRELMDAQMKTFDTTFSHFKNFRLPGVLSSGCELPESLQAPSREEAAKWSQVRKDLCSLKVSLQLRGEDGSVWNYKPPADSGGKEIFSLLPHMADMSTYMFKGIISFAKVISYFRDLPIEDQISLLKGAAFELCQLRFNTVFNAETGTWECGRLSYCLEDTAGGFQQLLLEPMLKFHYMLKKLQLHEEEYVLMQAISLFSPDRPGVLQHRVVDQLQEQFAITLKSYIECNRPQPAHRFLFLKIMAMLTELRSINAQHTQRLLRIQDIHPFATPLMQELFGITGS
Chain of Thyrotropin-releasing hormone receptor (Homo sapiens) (P34981 whole entry, looked up): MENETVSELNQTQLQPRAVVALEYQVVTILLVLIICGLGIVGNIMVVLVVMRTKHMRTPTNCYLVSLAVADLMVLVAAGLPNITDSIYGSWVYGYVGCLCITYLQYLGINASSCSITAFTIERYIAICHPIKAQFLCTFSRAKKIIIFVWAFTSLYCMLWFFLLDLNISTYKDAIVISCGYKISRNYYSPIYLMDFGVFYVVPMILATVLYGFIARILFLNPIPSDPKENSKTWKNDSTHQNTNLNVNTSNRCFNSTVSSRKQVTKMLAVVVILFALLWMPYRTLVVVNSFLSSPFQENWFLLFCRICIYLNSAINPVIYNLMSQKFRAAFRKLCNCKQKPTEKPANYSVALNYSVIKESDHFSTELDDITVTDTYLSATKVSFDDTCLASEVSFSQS
Chain of Acetylcholinesterase (Homo sapiens) (P22303 whole entry, looked up): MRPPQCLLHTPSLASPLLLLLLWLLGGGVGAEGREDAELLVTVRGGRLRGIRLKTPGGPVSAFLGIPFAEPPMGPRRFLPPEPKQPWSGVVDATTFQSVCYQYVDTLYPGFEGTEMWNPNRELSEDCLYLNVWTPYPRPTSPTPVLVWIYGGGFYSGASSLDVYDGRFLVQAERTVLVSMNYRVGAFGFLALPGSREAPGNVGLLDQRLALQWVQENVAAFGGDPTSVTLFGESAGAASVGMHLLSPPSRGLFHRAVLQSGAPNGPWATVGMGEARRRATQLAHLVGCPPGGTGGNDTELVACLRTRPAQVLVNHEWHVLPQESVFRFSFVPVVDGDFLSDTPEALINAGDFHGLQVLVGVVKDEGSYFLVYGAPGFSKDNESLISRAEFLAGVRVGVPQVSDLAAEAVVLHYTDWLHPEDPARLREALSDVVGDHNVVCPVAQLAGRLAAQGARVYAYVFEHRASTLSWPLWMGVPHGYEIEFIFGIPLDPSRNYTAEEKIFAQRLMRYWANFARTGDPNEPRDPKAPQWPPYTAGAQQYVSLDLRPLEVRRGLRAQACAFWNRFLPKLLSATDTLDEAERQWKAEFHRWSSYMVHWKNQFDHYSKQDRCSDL
Chain of Progesterone receptor (Homo sapiens) (P06401 whole entry, looked up): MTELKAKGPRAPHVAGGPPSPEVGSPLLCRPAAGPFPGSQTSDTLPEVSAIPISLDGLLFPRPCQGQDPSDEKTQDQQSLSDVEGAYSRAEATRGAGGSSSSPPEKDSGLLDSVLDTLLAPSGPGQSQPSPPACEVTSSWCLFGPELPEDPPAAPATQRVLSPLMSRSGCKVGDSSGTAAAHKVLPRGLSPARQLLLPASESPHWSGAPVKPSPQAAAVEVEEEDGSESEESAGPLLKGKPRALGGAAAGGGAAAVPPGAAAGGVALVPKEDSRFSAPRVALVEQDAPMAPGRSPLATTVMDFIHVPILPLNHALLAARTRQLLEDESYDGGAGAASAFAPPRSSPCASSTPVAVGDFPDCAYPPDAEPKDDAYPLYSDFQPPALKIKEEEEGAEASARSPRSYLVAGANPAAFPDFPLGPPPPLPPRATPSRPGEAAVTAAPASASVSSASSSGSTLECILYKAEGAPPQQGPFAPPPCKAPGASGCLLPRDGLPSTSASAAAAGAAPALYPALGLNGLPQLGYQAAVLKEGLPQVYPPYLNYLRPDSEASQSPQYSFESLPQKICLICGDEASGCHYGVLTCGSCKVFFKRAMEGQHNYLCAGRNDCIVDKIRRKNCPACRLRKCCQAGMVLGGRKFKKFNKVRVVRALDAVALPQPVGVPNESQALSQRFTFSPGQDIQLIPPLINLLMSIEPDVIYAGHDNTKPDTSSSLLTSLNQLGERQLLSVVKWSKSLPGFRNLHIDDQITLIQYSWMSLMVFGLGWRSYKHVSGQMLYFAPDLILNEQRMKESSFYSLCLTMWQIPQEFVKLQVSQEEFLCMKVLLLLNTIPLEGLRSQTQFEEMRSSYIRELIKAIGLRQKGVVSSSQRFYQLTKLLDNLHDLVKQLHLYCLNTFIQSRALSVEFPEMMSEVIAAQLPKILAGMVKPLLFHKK

With `O=C(N[C@H]1N=C(c2ccccc2F)c2cccc3c2N(CC3)C1=O)c1cc2ccccc2[nH]1`, the Potency entry in test [1], in test [2], in test [3], in test [4], in [5] and in [6] was “inactive” in each case. Besides, the Potency entry in [8], in test [9], in [10], in test [11], in test [12] and in test [13] was “inactive” in each case. Moreover, the Potency entry in test [14] and in test [16] was “inactive” in each case. The result in test [7] was inactive. The Potency in [15] is 18.8 µM (active).
Turning to `CC1(C)[C@H](/C=C2\CCSC2=O)[C@@H]1C(=O)OCc1coc(Cc2ccccc2)c1`, the Potency entry in [1], in test [17], in test [5], in test [6], in [9] and in test [10] was “inactive” each time. The Potency entry in [11], in test [13], in [14] and in test [16] was “inactive” throughout. Also, the Potency in test [15] was 21.7 µM (active).
Regarding `COP(=S)(NC(C)C)Oc1ccc(C)cc1[N+](=O)[O-]` (configuration not stated), the Potency entry in test [1], in [3], in [5], in [6], in test [8] and in [9] was “inactive” each time. Also, the Potency entry in test [10], in test [11], in test [12], in [13], in test [14] and in [16] was “inactive” in each case. Moreover, the Potency was 7.7 µM (active) in [2] and 30.6 µM (active) in [15]. Also, the result in [7] was inactive.
In the case of `CC(C)C(Nc1ccc(C(F)(F)F)cc1Cl)C(=O)OC(C#N)c1cccc(Oc2ccccc2)c1` (configuration not stated), the Potency entry in [1], in test [17], in test [3], in test [5], in test [10] and in test [11] was “inactive” throughout. The Potency result in [13], in [14] and in test [16] was “inactive” each time. The molecule was classed as inactive in test [7]. Moreover, in [15], the Potency is 13.8 µM (active).
For `Nc1ccccc1-c1ccccc1`, the Potency entry in test [1], in [17], in [5], in test [6], in [8] and in test [9] was “inactive” each time. Also, the Potency result in test [10], in [11], in [12], in [13], in test [14] and in [16] was “inactive” throughout. The Potency in test [4] was 30.5 µM (active). Also, in test [7], the molecule was called inactive.
Regarding `CCO/N=C(\CC)C1=C(O)CC(c2c(C)cc(C)cc2C)CC1=O` (configuration not stated), the Potency entry in test [1], in [17], in test [5], in test [6], in test [10] and in [11] was “inactive” in each case. The Potency entry in test [13], in test [14] and in test [16] was “inactive” each time. Moreover, the result in [7] was inactive. In addition, in test [15], the Potency was 30.6 µM (active).
With `O.O.O.O=C([O-])[C@H]([O-])[C@@H]([O-])C(=O)[O-].O=C([O-])[C@H]([O-])[C@@H]([O-])C(=O)[O-].[K+].[K+].[Sb+3].[Sb+3]`, in test [1], the Potency is 54.8 µM (active). In addition, the Potency entry in test [17], in test [5], in [6], in [8], in test [9] and in [10] was “inactive” throughout. The Potency result in test [11], in test [13], in [14] and in test [16] was “inactive” in each case. Further, the result in [7] was inactive.
Take `O=C(NC(=O)c1ccccc1Cl)Nc1ccc(OC(F)(F)F)cc1`: the Potency result in [1], in test [17], in [5], in [6], in test [10] and in test [11] was “inactive” in each case. In addition, the Potency result in test [12], in test [13], in test [14] and in test [16] was “inactive” in each case. Further, the outcome in test [7] was inactive.
Consider `O=C(N[C@@H]1N=C(c2ccccc2F)c2cccc3c2N(CC3)C1=O)c1cc2ccccc2[nH]1`, for which the Potency result in test [1], in test [3], in test [4], in test [5], in [6] and in test [10] was “inactive” in each case. For the same molecule, the Potency result in [12], in test [13], in [14] and in [16] was “inactive” each time. Also, the molecule was classed as inactive in [7]. In addition, the figures for the Potency in [9] and in [15] were 12 µM (active) and 10.6 µM (active), respectively.
On to `CN`, for which the Potency result in test [1], in test [3], in test [4], in [5], in test [6] and in test [9] was “inactive” each time. Moreover, the Potency entry in test [10], in test [11], in test [12], in test [13] and in [14] was “inactive” throughout. The call in [7] was inactive.
`CCC(OC(C)=O)C(CC(C)NC)(c1ccccc1)c1ccccc1` (configuration not stated): the Potency result in test [1], in test [6], in [9] and in [16] was “inactive” throughout. Besides, the Potency in test [2] is 54.9 µM (active); in test [3] it was 54.9 µM (active); in test [10] it was 27.5 µM (active); in test [11] it was 69.2 µM (active); in test [12], 69.2 µM (active); in [14], 69.2 µM (active). The outcome in test [7] was inactive.

Source of the values: PubChem BioAssay (Tox21).
